Results on 40 molecules are retold here after PubChem BioAssay (Tox21).

Results filed as inconclusive are left out. A call without a number means that no potency is given here. Values without a mark were called inactive. The source made the active and inactive calls. Calls come from the whole dose curve; as a rule, active = well fitted activation curve with a large enough effect in the signal ratio in the repeat runs (not every such curve was filed as active); inconclusive = weak or mixed curves, or effect the other way; inactive = flat fitted curve, though single readings scatter; the % refers to the signal ratio.

Estrogen receptor beta (Homo sapiens), sequence (Q92731 whole entry, looked up): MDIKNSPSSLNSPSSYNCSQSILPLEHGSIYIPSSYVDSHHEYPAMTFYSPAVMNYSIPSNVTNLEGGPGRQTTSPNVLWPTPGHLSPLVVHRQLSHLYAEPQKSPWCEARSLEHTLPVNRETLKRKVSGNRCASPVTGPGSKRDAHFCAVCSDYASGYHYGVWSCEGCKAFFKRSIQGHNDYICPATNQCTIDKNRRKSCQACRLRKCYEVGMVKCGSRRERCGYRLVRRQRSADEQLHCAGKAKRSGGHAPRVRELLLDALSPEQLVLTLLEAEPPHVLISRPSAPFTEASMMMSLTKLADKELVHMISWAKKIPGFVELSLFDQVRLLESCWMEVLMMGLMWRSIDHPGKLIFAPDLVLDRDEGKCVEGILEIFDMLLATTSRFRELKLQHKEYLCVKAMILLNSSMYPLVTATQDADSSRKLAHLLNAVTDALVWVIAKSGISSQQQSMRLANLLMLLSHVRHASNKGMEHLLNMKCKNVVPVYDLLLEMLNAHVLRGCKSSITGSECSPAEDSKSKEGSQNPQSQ

The target in the assay is Estrogen receptor beta (Homo sapiens) (UniProt Q92731). Description: qHTS assay to identify small molecule agonists of the estrogen receptor beta (ER-beta) signaling pathway (AID 1259377). The settings on record: ER-beta-UAS-bla HEK293T, beta-lactamase FRET ratio, 16 h; series mostly up to 92.4 µM. The source says:
U.S. Tox21 Program National Center for Advancing Translational Sciences [NCATS] NIH Chemical Genomics Center [NCGC] U.S. Environmental Protection Agency [EPA] National Institutes of Environmental Health Sciences [NIEHS] National Toxicology Program [NTP] U.S. Food and Drug Administration [FDA] Tox21 Assay Overview: Estrogen receptor (ER), a nuclear hormone receptor, plays an important role in development, metabolic homeostasis and reproduction. Two subtypes of ER, ER-alpha and ER-beta, have similar expression patterns with some uniqueness in both types. Endocrine disrupting chemicals (EDCs) and their interactions with steroid hormone receptors like ER causes disruption of normal endocrine function. To identify the compounds that activate ER signaling, an ER beta-UAS-bla GripTite cell line (Life technologies, Madison, WI, USA) containing a beta-lactamase reporter gene under the control of an Upstream Activator Sequence (UAS) was used to screen Tox21 10K compound library.
Tox21 Assay Protocol Summary: ER-beta-UAS-bla HEK293T cells were dispensed at 2,000 cells/5 uL of assay medium containing 2% charcoal stripped FBS per well into black wall/clear-bottom 1536-well plates using a Multidrop Combi (ThermoFisher Scientific, Waltham, MA) dispenser. After the assay plates were incubated at a 37C and 5% CO2 for 6 hr, 23 nL of compounds dissolved in DMSO, positive controls or DMSO only was transferred to the assay plate by a Pintool station (Kalypsys, San Diego, CA). The plates were incubated at 37C and 5% CO2 for 16 hr. Then 1 uL of LiveBLAzerTM B/G FRET substrate was added using a BioRAPTR FRD (Flying Reagent Dispenser, Aurora Discovery, San Diego, CA). After the plates were incubated at room temperature for 2 hours, fluorescence intensity was measured by an Envision plate reader (PerkinElmer, Shelton, CT).
On the technique in general: Quantitative high-throughput screening tests each substance at several concentrations.
In the case of `Cc1ccc(Nc2nccc(N(C)c3ccc4c(C)n(C)nc4c3)n2)cc1S(N)(=O)=O`, the Potency entry is “inactive”.

As for `c1cnc2c(n1)CCCC2`, the Potency entry is “inactive”. On to `CC[C@@H]([C@H](C)O)n1ncn(-c2ccc(N3CCN(c4ccc(OC[C@@H]5CO[C@@](Cn6cncn6)(c6ccc(F)cc6F)C5)cc4)CC3)cc2)c1=O`, for which the Potency entry is “inactive”. Take `[O]=[Bi]`: the activation was 4.87% [at 8.39 µM].

`CCN(CC)CCNC(=O)c1ccc(NC(C)=O)cc1`: the Potency entry is “inactive”. The same measure, in the same setting: next, `CCCCCCCC/C=C\CCCCCCCC(=O)OC(CO)CO`: “inactive”. For the molecule `CN1C(=O)CC(C)(c2ccccc2)C1=O` (stereo not given), the Potency result was “inactive”. Same read-out and setting: with `CCOC(=O)CC(=O)C(=O)OCC` the entry was “inactive”; with `CC(CCc1ccc2c(c1)OCO2)NN` (stereo not given), “inactive”. Regarding `CCCCCCCCCCCCCCCCBr`, the activation is 0.819% [at 19 µM].

Turning to `CCOC(=O)[C@@H](C)Oc1ccc(Oc2nc3ccc(Cl)cc3o2)cc1`, the Potency result is “inactive”. In the case of `C=CC(=O)NCOCC(C)C`, the Potency result was “inactive”. Regarding `CCn1cc(C(=O)O)c(=O)c2cc(F)c(N3CCNCC3)nc21`, the Potency result is “inactive”. On the same count and under the same terms, next, `CCOCCn1c(C2CCN(CCc3ccc(C(C)(C)C(=O)O)cc3)CC2)nc2ccccc21`: “inactive”. Consider `CCCC1C(CC)=CC(CC)=CN1c1ccccc1` (stereo not given), for which the Potency entry is “inactive”. Turning to `CC(C)(C)C(=O)O`, the Potency entry is “inactive”.

Regarding `NCC1CCCC(CN)C1` (stereo not given), the Potency result was “inactive”. The same measure, in the same setting: with `CC(C)(O)c1ccccc1CC[C@@H](SCC1(CC(=O)O)CC1)c1cccc(/C=C/c2ccc3ccc(Cl)cc3n2)c1` the entry was “inactive”; with `CO/N=C1\CN(c2nc3c(cc2F)c(=O)c(C(=O)O)cn3C2CC2)CC1CN` (stereo not given), “inactive”. On the same count and under the same terms, next, `CC(Cl)C(Cl)Cl` (stereo not given): “inactive”. Regarding `COC(OC)(C(=O)c1ccccc1)c1ccccc1`, the Potency entry is “inactive”. Same read-out and setting: next, `C(=C\c1ccccc1)/CN1CCN(C(c2ccccc2)c2ccccc2)CC1`: “inactive”; `CC(=O)[C@H]1CC[C@H]2[C@@H]3C=CC4=CC(=O)CC[C@@]4(C)[C@@H]3CC[C@]12C`: “inactive”; `O=C(N[C@@H](c1ccccc1)[C@@H]1CCCCN1)c1cccc(C(F)(F)F)c1Cl`: “inactive”.

For the molecule `O=C(O)c1ccc(CO)o1`, the Potency result was “inactive”. On the same count and under the same terms, next, `O=C1NCCN1`: “inactive”; `CC(C)CCCCCOC(=O)CCCCC(=O)OCCCCCC(C)C`: “inactive”. `CC1(C)O[C@@H]2C[C@H]3[C@@H]4CCC5=CC(=O)C=C[C@]5(C)[C@H]4[C@@H](O)C[C@]3(C)[C@]2(C(=O)CO)O1`: the Potency result was “inactive”.

On to `Cc1ccc(S)cc1`, for which the Potency entry was “inactive”. Same read-out and setting: next, `CCCCCCCCCOC(C)=O`: “inactive”. In the case of `CCOC(=O)OCC`, the Potency result was “inactive”. Still for that read-out and setting: next, `NC(=O)N(O)[C@@H]1COc2cc(OCc3ccccc3)ccc21`: “inactive”. Regarding `CCOC(=O)c1ccccc1C`, the Potency entry was “inactive”. On the same count and under the same terms, with `COC(=O)c1cc(Cl)ccc1NS(=O)(=O)C(F)(F)F` the entry was “inactive”. Regarding `CCOC(=O)/C=C/C(=O)O`, the Potency entry was “inactive”. The same measure, in the same setting: with `CC(=O)Nc1ccc(N)cc1` the entry was “inactive”. Consider `CC[C@H](NC(=O)c1cc(F)ccc1NS(=O)(=O)c1cccc2cccnc12)c1ccccc1`, for which the Potency result was “inactive”. Still for that read-out and setting: next, `Cc1occc1C(=O)Nc1ccc(C(=O)N2CCC(F)(F)/C(=C\C(=O)N3CCC(N4CCCCC4)CC3)c3ccccc32)cc1`: “inactive”; `Cc1cc(S(=O)(=O)O)ccc1N=Nc1c(O)ccc2ccccc12`: “inactive”. Still for that read-out and setting: next, `Cc1nc2ccccc2s1`: “inactive”.
